In PubChem BioAssay (EPA / NIEHS):
“And” between values parts separate entries of the source, which are not always exact repeats. Equal entries are not always repeated. Some structures have more than one record in an assay (separate samples or runs), and their calls can disagree. The source made the active and inactive calls. How the source made its calls: active means hit-call score of the fitted dose curve at least 0.9, where 1 is the maximum; inactive means score below 0.9.

test: ATG_PXRE_CIS: Attagene CIS-FACTORIAL HepG2 Assay for human Pregnane X Receptor Element (PXRE) (AID 2282957); settings: HepG2 Attagene CIS-FACTORIAL PXRE reporter, mRNA; actives raise or lower the signal
Protocol: ATG_CIS is a cell-based, multiplexed-readout assay that uses HepG2, a human liver cell line, with measurements taken at 24 hours after chemical dosing in a 24-well plate.ATG_PXRE_CIS is one of 52 assay component(s) measured or calculated from the ATG_CIS assay. It is designed to make measurements of mRNA induction, a form of inducible reporter, as detected with fluorescence intensity signals by Reverse transcription polymerase chain reaction (RT-PCR) and Capillary electrophoresis technology.Data from the assay component ATG_PXRE_CIS was analyzed into 1 assay endpoint. This assay endpoint, ATG_PXRE_CIS, was analyzed with bidirectional fitting relative to DMSO as the negative control and baseline of activity. Using a type of inducible reporter, measures of mRNA for gain or loss-of-signal activity can be used to understand the reporter gene at the transcription factor-level as they relate to the gene NR1I2. Furthermore, this assay endpoint can be referred to as a primary readout, because this assay has produced multiple assay endpoints where this one serves a reporter gene function. To generalize the intended target to other relatable targets, this assay endpoint is annotated to the nuclear receptor intended target family, where the subfamily is non-steroidal.
Human liver HepG2 cells are transiently transfected with multiple reporter transcription units (MRTUs) in 6-well plates using FuGene 6 reagent (Roche; 3 ml FuGene/1 mg DNA). The MRTU constructs are regulated by a cis-regulating element (promoter). […] A major difference between the CIS and TRANS system is that in CIS activities of endogenous TFs are measured, whereas the TRANS assay evaluates changes in activities of exogenous, chimeric NR-Gal4 proteins. […] At the end of 24 hour incubation, total RNA was isolated using TriZol reagent (Invitrogen). The isolated RNA is then reverse-transcribed using oligo(dT) primer and Mo-MLV reverse transcriptase (Invitrogen) with DNAse I (Ambion) treatment for 30 min. The one-tenth of the produced cDNA was amplified by PCR using Taq DNA polymerase (Invitrogen) and two reporter sequence-specific primers. The PCR products were fluorescently labeled by primer extension with 6-arboxyfluorescein (6-FAM) 5'-labeled reporter sequence-specific primer (2 min at 95 C, 20 s at 68 C and 10 min at 72 C) and these products were digested with 5U of HpaI (New England Biolabs) for 2h at 37 C. The fragments were purified using Qiaquick PCR columns (Qiagen), analyzed on an ABI 3130xL genetic analyzer (Applied Biosystems) with peak positions identified by using a set of X-rhodamine (ROX)-labeled MapMarker1000 molecular weight standards (BioVentures). The raw capillary electrophoresis data was processed using Attagraph software (Attagene).

Structure (SMILES)	outcome	AC50
O=[N+]([O-])c1ccc(Cl)c([N+](=O)[O-])c1	inactive	
C1CN2CCN1CC2	inactive	
O=c1oc2ccccc2c(O)c1C(CC(O)c1ccc(-c2ccc(Br)cc2)cc1)c1ccccc1 (stereo not given)		8.03 µM (active) and 7.59 µM (active)
O=C(Nc1ccc(Br)cc1)c1cc(Br)cc(Br)c1O		3.75 µM (active)
CCCCCCCCBr	inactive	
COc1ccc([N+](=O)[O-])cc1O	inactive	
O=NN1CCOCC1		69.6 µM (active)
CC(=O)CN(CC(C)=O)N=O	inactive	
N#Cc1cccnc1	inactive	
Cc1cccc(OP(=O)(Oc2cccc(C)c2)Oc2cccc(C)c2)c1		1.32 µM (active)
N#CS	inactive	
CCOC(=O)OC1=C(c2cc(C)ccc2C)C(=O)NC12CCC(OC)CC2 (stereo not given)	inactive	
CC1CC(=O)O1 (stereo not given)	inactive	
C[C@H]1C(=O)O[C@@H]2CCN3CC=C(COC(=O)[C@](C)(O)[C@]1(C)O)[C@H]23	inactive	
O=c1[nH]c(=O)n(Cl)c(=O)n1Cl	inactive	52.5 µM (active)
CN(C)CCN(C)C	inactive	
Nc1ccc(N)cc1	inactive	33 µM (active)
CCCCOP(=O)(CCCC)OCCCC		6.97 µM (active)
CCC(C)(C#N)N=NC(C)(C#N)CC (stereo not given)		22 µM (active)

Structure (SMILES)	outcome	AC50
N#Cc1ccc(Cl)cc1		54.6 µM (active)
CCOP(=S)(OCC)OP(=S)(OCC)OCC		1.11 µM (active)
Cc1cc(-c2cc(C)c(N)c(C)c2)cc(C)c1N		26.5 µM (active)
CCCCCCCCCCCCN(C)C		58.6 µM (active)
O=C(NC(=O)c1c(F)cccc1F)Nc1ccc(Cl)cc1	inactive	
ClCCCCl	inactive	
CCCCOC(C)=O	inactive	
O=[N+]([O-])c1ccccc1O	inactive	26.7 µM (active)
c1ccc2c(c1)Oc1ccccc1O2		75.9 µM (active)
CCN(N=O)C(N)=O	inactive	
Cc1cc(Cl)ccc1O	inactive	
Cc1ccccc1OP(=O)(Oc1ccccc1C)Oc1ccccc1C		0.0902 µM (active)
O=[N+]([O-])c1ccc(Nc2ccccc2)cc1		26.9 µM (active)
Clc1cc(C(Cl)(Cl)Cl)cnc1Cl		8.47 µM (active)
CC(c1ccc(O)cc1)c1ccc(O)cc1		27.6 µM (active)
N#Cc1ccncc1	inactive	
O=[N+]([O-])c1cccc2ccccc12		27.6 µM (active)
C=C(C)C(=O)OCCCCOC(=O)C(=C)C	inactive	
